From article PMC9838217, “Structure of SALL4 zinc finger domain reveals link between AT-rich DNA binding and Okihiro syndrome”
Residue numbers refer to the chain shown, from its start.

biological target: T1, SALL4 ZFC4 WT (HT-SELEX) (Mus musculus, UniProt Q8BX22 870-940); assay: HT-SELEX; high values mean tight binding; conditions: protein: recombinant; vector His6-GST; dsDNA, one strand shown
T1 sequence: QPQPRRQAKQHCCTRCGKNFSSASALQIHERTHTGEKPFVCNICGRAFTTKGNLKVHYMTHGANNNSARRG
Procedure, shortened: (§1)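 Binding signal is expressed as fold change in each canonical k-mer's read fraction over the initial random library. To obtain it, 1 µg of purified recombinant mouse SALL4 zinc finger cluster 4 (residues 870–940) was incubated for 10 min at room temperature with library DNA (1.5 µg first cycle, 200 ng later cycles) in 100 µl of 10 mM Tris–HCl pH 7.5, 50 mM NaCl, poly(dI-dC) and DTT. Ni2+ bead-captured complexes went through washing, PCR amplification and reselection for up to 6 cycles, in triplicate, before MiSeq sequencing and scanning for 6-mers.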

Sequence	binding signal [fold-change vs cycle 0]
AACGTG	0.697 ± 0.0529
TTTAAA	2.46 ± 0.106
AGGTAG	0.817 ± 0.0419
GACACC	0.393 ± 0.0241
TATGCA	1.19 ± 0.0704
TATTCA	2.4 ± 0.138
ATTGAA	2.11 ± 0.107
CACGTG	0.391 ± 0.0518
AAAGTG	1.1 ± 0.0306
ATTTAA	3.2 ± 0.134
ATTAAA	3.73 ± 0.281
TAATCA	2.37 ± 0.116
AGTCCC	0.468 ± 0.0376
AAAACC	0.956 ± 0.0539
ACACGG	0.354 ± 0.0115
ACGTTC	0.7 ± 0.0339
TTGAAA	1.92 ± 0.106
ACCGGT	0.368 ± 0.0353
CTAAGC	0.7 ± 0.0291
AATGTA	2.02 ± 0.0563

Sequence	binding signal [fold-change vs cycle 0]
CCAGAA	0.726 ± 0.028
ATCATG	1.38 ± 0.03
ACACGT	0.75 ± 0.0296
AACGAG	0.782 ± 0.0393
GTGAAA	1.16 ± 0.0303
CTCAAG	0.858 ± 0.0354
CTCCCC	0.313 ± 0.0129
GTGTGA	0.748 ± 0.0198
ACTTAA	1.95 ± 0.0715
GTTGAA	1.18 ± 0.0583
ACACTC	0.798 ± 0.0206
AAATCT	1.82 ± 0.0976
CTTGTC	0.741 ± 0.0177
ATACAC	1.31 ± 0.0559
GGAGAA	0.849 ± 0.0319
AGCACT	0.65 ± 0.0278
AAAGCA	1.06 ± 0.0392
GTGTAA	1.24 ± 0.0525
CAGTAC	0.772 ± 0.0398
AAAAAA	2.68 ± 0.235

biological target: T2, SALL4 ZFC4 R900W (HT-SELEX) (Mus musculus, UniProt Q8BX22 870-940, R900W); assay: HT-SELEX; high values mean tight binding; conditions: protein: recombinant; vector His6-GST; dsDNA, one strand shown
T2 sequence: T1 sequence with R31W
Procedure, shortened: as §1

Sequence	binding signal [fold-change vs cycle 0]
AACGTG	0.827 ± 0.0416
TTTAAA	2.33 ± 0.125
AGGTAG	0.986 ± 0.0401
GACACC	0.461 ± 0.0351
TATGCA	1.16 ± 0.0312
TATTCA	2.03 ± 0.0979
ATTGAA	2.06 ± 0.169
CACGTG	0.459 ± 0.0227
AAAGTG	1.23 ± 0.0192
ATTTAA	2.48 ± 0.146
ATTAAA	2.54 ± 0.18
TAATCA	2.13 ± 0.0839
AGTCCC	0.54 ± 0.0297
AAAACC	1.05 ± 0.0465
ACACGG	0.455 ± 0.00764
ACGTTC	0.844 ± 0.024
TTGAAA	1.88 ± 0.0943
ACCGGT	0.438 ± 0.0164
CTAAGC	0.793 ± 0.0207
AATGTA	1.99 ± 0.0939

Sequence	binding signal [fold-change vs cycle 0]
CCAGAA	0.821 ± 0.0147
ATCATG	1.48 ± 0.0158
ACACGT	0.89 ± 0.061
AACGAG	0.894 ± 0.0693
GTGAAA	1.27 ± 0.0355
CTCAAG	1.02 ± 0.032
CTCCCC	0.36 ± 0.0359
GTGTGA	0.881 ± 0.0312
ACTTAA	2.12 ± 0.103
GTTGAA	1.34 ± 0.0591
ACACTC	0.908 ± 0.0437
AAATCT	1.85 ± 0.0812
CTTGTC	0.888 ± 0.0216
ATACAC	1.36 ± 0.0547
GGAGAA	0.985 ± 0.0471
AGCACT	0.746 ± 0.0409
AAAGCA	1.13 ± 0.0246
GTGTAA	1.37 ± 0.0544
CAGTAC	0.92 ± 0.0398
AAAAAA	1.98 ± 0.146

biological target: T3, SALL4 ZFC4 G921D (HT-SELEX) (Mus musculus, UniProt Q8BX22 870-940, G921D); assay: HT-SELEX; high values mean tight binding; conditions: protein: recombinant; vector His6-GST; dsDNA, one strand shown
T3 sequence: T1 sequence with G52D
Procedure, shortened: as §1

Sequence	binding signal [fold-change vs cycle 0]
AACGTG	0.87 ± 0.0436
TTTAAA	2.04 ± 0.174
AGGTAG	0.998 ± 0.0166
GACACC	0.593 ± 0.067
TATGCA	1.15 ± 0.0173
TATTCA	1.83 ± 0.191
ATTGAA	1.86 ± 0.169
CACGTG	0.562 ± 0.0574
AAAGTG	1.22 ± 0.0345
ATTTAA	2.15 ± 0.212
ATTAAA	2.14 ± 0.26
TAATCA	1.88 ± 0.168
AGTCCC	0.65 ± 0.0407
AAAACC	1.1 ± 0.0332
ACACGG	0.548 ± 0.0679
ACGTTC	0.8714 ± 0.00795
TTGAAA	1.7 ± 0.131
ACCGGT	0.518 ± 0.0665
CTAAGC	0.857 ± 0.014
AATGTA	1.76 ± 0.157

Sequence	binding signal [fold-change vs cycle 0]
CCAGAA	0.852 ± 0.0285
ATCATG	1.4 ± 0.0239
ACACGT	0.954 ± 0.0298
AACGAG	0.934 ± 0.0683
GTGAAA	1.19 ± 0.0481
CTCAAG	1.04 ± 0.0506
CTCCCC	0.456 ± 0.0544
GTGTGA	0.9 ± 0.0278
ACTTAA	1.85 ± 0.222
GTTGAA	1.3 ± 0.109
ACACTC	0.948 ± 0.0215
AAATCT	1.72 ± 0.124
CTTGTC	0.915 ± 0.0332
ATACAC	1.35 ± 0.0583
GGAGAA	0.959 ± 0.0602
AGCACT	0.859 ± 0.0159
AAAGCA	1.14 ± 0.0213
GTGTAA	1.28 ± 0.0793
CAGTAC	0.957 ± 0.0386
AAAAAA	1.76 ± 0.185
